From ChEMBL document CHEMBL4513146, “CO-ADD screening of Karazin Kharkiv National University (Ukraine) compounds” come the findings set out here.

Entries with a potency or affinity are not part of this list.

One assay has as its system Candida albicans. Conditions: Concentration 32 ug.mL-1; ASSAY_TEST Inhibition of Fungal Growth; detection method Absorption (OD530).
In the case of `CSc1ccc(-c2noc(Cn3nc4ccc(-c5ccccc5)nn4c3=O)n2)cc1`, the Inhibition came to 17.1%.

Consider `COc1ccc(C)cc1NC(=O)Cn1nc2ccc(SCc3ccc(Cl)cc3)nn2c1=O`, for which the Inhibition came to 31.09%.

For `O=C(Cn1nc2nc(Nc3ccc(F)cc3)ccn2c1=O)NCC1CCCO1` (stereo not given), the Inhibition came to 1.89%.

For the molecule `O=C(Cn1nc2c(SCc3ccccc3)nccn2c1=O)NC1CCCCC1`, the Inhibition stood at 4.49%.

As for `COc1ccc(NC(=O)Cn2nc3ccc(SCc4ccc(Cl)cc4)nn3c2=O)cc1`, the Inhibition is recorded as 48.76%.

As to `COc1cccc(-n2ccn3c(SCC(=O)Nc4cc(Cl)ccc4OC)nnc3c2=O)c1`, the Inhibition is listed as 13.1%.

`Cc1cccc(Cn2nc3c(=O)n(-c4cccc(Cl)c4C)ccn3c2=O)c1`: the Inhibition was found to be 8.37%.

As to `Cc1ccc(NC(=O)CSc2nc3ccccc3n3c(C(C)C)nnc23)cc1Cl`, the Inhibition is -0.39%.

In the case of `Cc1ccc(-c2cc3c4nnc(SCC(=O)Nc5cccc(Br)c5)n4ccn3n2)cc1`, the Inhibition came to 7.43%.

Consider `Cc1cc(C)cc(N(Cc2c(F)cccc2Cl)S(=O)(=O)c2cccn3cnnc23)c1`, for which the Inhibition was determined as 3.71%.

As for `O=c1n(Cc2nc(-c3ccc(F)cc3)no2)nc2ccc(-c3ccccc3)nn12`, the Inhibition is -1.53%.

For `CCc1ccc(NC(=O)Cn2nc3ccc(SC(C)(C)C)nn3c2=O)cc1`, the Inhibition is listed as 4.19%.

For `Cc1cccc(CN(c2ccc(F)cc2)S(=O)(=O)c2ccc3nnc(C)n3c2)c1`, the Inhibition is listed as 1.93%.

Consider `CCCCc1ccc(NC(=O)Cn2nc3c(N4CC(C)CC(C)C4)nccn3c2=O)cc1` (stereo not given), for which the Inhibition is 4.16%.

On to `Cc1cc(C)cc(NC(=O)Cn2nc3c(N4CCCC4)nccn3c2=O)c1`, for which the Inhibition was 0.29%.

Consider `Cc1ccc(Cn2nc3c(=O)n(-c4ccc(C)c(C)c4)ccn3c2=O)cc1`, for which the Inhibition was found to be 3.7%.

Turning to `Cc1cc(C)c(NC(=O)Cn2nc3ccc(SC4CCCCC4)nn3c2=O)c(C)c1`, the Inhibition turned out to be 19.78%.

As to `Cc1cccc(NC(=O)Cn2nc3c(SCc4ccc(Cl)cc4)nccn3c2=O)c1C`, the Inhibition came to 5.99%.

On to `CCc1nnc2c(S(=O)(=O)N(Cc3cccc(F)c3)c3cccc(C)c3)cccn12`, for which the Inhibition is given as 0.97%.

As for `COc1cc(NC(=O)Cn2nc3c(N4CCCC(C)C4)nccn3c2=O)cc(OC)c1` (stereo not given), the Inhibition is 3.21%.

As for `CCc1ccccc1NC(=O)Cn1nc2n(CCC(C)C)c(=O)c3sccc3n2c1=O`, the Inhibition is reported as 8.44%.

For `Cc1ccc(Oc2nccn3c(=O)n(CC(=O)Nc4ccc(Br)cc4)nc23)cc1`, the Inhibition was determined as 10.23%.

As to `O=c1n(Cc2c(F)cccc2Cl)nc2ccc(-c3ccccc3)nn12`, the Inhibition is 8.72%.

As for `COc1cccc(CN(c2ccc(F)cc2)S(=O)(=O)c2cccn3cnnc23)c1`, the Inhibition is -0.06%.

As for `COc1cccc(NC(=O)Cn2c(=O)c3nnc(C(C)C)n3c3ccccc32)c1`, the Inhibition is on record as 3.17%.

With `O=C(Cn1nc2c3cc(-c4ccc(Cl)cc4)nn3ccn2c1=O)NC1CCCC1`, the Inhibition is recorded as 2.49%.

With `Cc1cc(C)c(NC(=O)Cn2nc3c4cc(-c5ccc(F)cc5)nn4ccn3c2=O)c(C)c1`, the Inhibition is 18.72%.

For `O=C(NCc1ccccc1)c1ccc2nn(CC(=O)N3CCN(c4ccc(F)cc4)CC3)c(=O)n2c1`, the Inhibition is 5.32%.

In the case of `CC(C)c1ccc(NC(=O)Cn2nc3c(N4CCCCC4)nccn3c2=O)cc1`, the Inhibition is reported as 4.27%.

With `O=C(Cn1nc2c3cc(-c4ccc(Cl)cc4)nn3ccn2c1=O)N1CCN(c2ccccc2)CC1`, the Inhibition was determined as 0.94%.

Turning to `CCc1cccc(NC(=O)CSc2nnc3c(=O)n(-c4cccc(OC)c4)ccn23)c1`, the Inhibition is reported as 13.59%.

Take `CSc1cccc(NC(=O)Cn2nc3c(Oc4cc(C)cc(C)c4)nccn3c2=O)c1`: the Inhibition is listed as 2.48%.

Consider `O=C(Cn1nc2c(SC3CCCCC3)nccn2c1=O)Nc1cccc(Cl)c1`, for which the Inhibition came to 27.21%.

As for `O=C(Cn1nc2c(Sc3cccc(F)c3)nccn2c1=O)Nc1cccc(Br)c1`, the Inhibition was -0.26%.

For `Cc1ccc(Cn2c(=O)c3ccc(C(=O)NC4CCCC4)cc3n3c(=O)n(CC#N)nc23)cc1`, the Inhibition was 2.86%.

Turning to `Cc1ccc(-c2cc3c4nn(CC(=O)Nc5ccc(C)c(Cl)c5)c(=O)n4ccn3n2)cc1C`, the Inhibition amounted to 8.38%.

`Cc1nnc2c(S(=O)(=O)N(Cc3ccc(F)cc3)c3ccc(Cl)cc3)cccn12`: the Inhibition is 4.67%.

Consider `Cc1cccc(CN(c2cccc(Cl)c2)S(=O)(=O)c2cccn3c(C)nnc23)c1`, for which the Inhibition amounted to 1.52%.

`CCc1nnc2c(S(=O)(=O)N(Cc3cccc(Cl)c3)c3ccccc3)cccn12`: the Inhibition is 2.13%.

Take `Cc1ccc(-n2ccn3c(=O)n(Cc4ccc(Cl)cc4)nc3c2=O)cc1C`: the Inhibition was found to be 0.66%.

A further assay relates to Cryptococcus neoformans. Conditions: Concentration 32 ug.mL-1; ASSAY_TEST Inhibition of Fungal Growth; detection method Resazurin; Absorption (OD600-OD570); plate type 384well; NBS; CORNING #3640. (Resazurin is reduced to fluorescent resorufin, in cell work by metabolically active cells.)
Consider `CSc1ccc(-c2noc(Cn3nc4ccc(-c5ccccc5)nn4c3=O)n2)cc1`, for which the Inhibition was -6.64%.

With `COc1ccc(C)cc1NC(=O)Cn1nc2ccc(SCc3ccc(Cl)cc3)nn2c1=O`, the Inhibition is listed as -20.73%.

`O=C(Cn1nc2nc(Nc3ccc(F)cc3)ccn2c1=O)NCC1CCCO1` (stereo not given): the Inhibition is on record as -8.84%.

Turning to `O=C(Cn1nc2c(SCc3ccccc3)nccn2c1=O)NC1CCCCC1`, the Inhibition is on record as -7.22%.

As for `COc1ccc(NC(=O)Cn2nc3ccc(SCc4ccc(Cl)cc4)nn3c2=O)cc1`, the Inhibition is -13.57%.

On to `COc1cccc(-n2ccn3c(SCC(=O)Nc4cc(Cl)ccc4OC)nnc3c2=O)c1`, for which the Inhibition was -11.15%.

For `Cc1cccc(Cn2nc3c(=O)n(-c4cccc(Cl)c4C)ccn3c2=O)c1`, the Inhibition was -8.02%.

With `Cc1ccc(NC(=O)CSc2nc3ccccc3n3c(C(C)C)nnc23)cc1Cl`, the Inhibition is reported as -22.27%.

In the case of `Cc1ccc(-c2cc3c4nnc(SCC(=O)Nc5cccc(Br)c5)n4ccn3n2)cc1`, the Inhibition was -29.25%.

For the molecule `Cc1cc(C)cc(N(Cc2c(F)cccc2Cl)S(=O)(=O)c2cccn3cnnc23)c1`, the Inhibition is on record as -5.6%.

On to `O=c1n(Cc2nc(-c3ccc(F)cc3)no2)nc2ccc(-c3ccccc3)nn12`, for which the Inhibition is recorded as -18.94%.

In the case of `CCc1ccc(NC(=O)Cn2nc3ccc(SC(C)(C)C)nn3c2=O)cc1`, the Inhibition is -17.5%.

On to `Cc1cccc(CN(c2ccc(F)cc2)S(=O)(=O)c2ccc3nnc(C)n3c2)c1`, for which the Inhibition was -4.65%.

For the molecule `CCCCc1ccc(NC(=O)Cn2nc3c(N4CC(C)CC(C)C4)nccn3c2=O)cc1` (stereo not given), the Inhibition is -10.16%.

For the molecule `Cc1cc(C)cc(NC(=O)Cn2nc3c(N4CCCC4)nccn3c2=O)c1`, the Inhibition is -23.65%.

In the case of `Cc1ccc(Cn2nc3c(=O)n(-c4ccc(C)c(C)c4)ccn3c2=O)cc1`, the Inhibition is reported as -17.46%.

For the molecule `Cc1cc(C)c(NC(=O)Cn2nc3ccc(SC4CCCCC4)nn3c2=O)c(C)c1`, the Inhibition is -14.71%.

For `Cc1cccc(NC(=O)Cn2nc3c(SCc4ccc(Cl)cc4)nccn3c2=O)c1C`, the Inhibition is on record as -31.05%.

In the case of `CCc1nnc2c(S(=O)(=O)N(Cc3cccc(F)c3)c3cccc(C)c3)cccn12`, the Inhibition was -1.17%.

On to `COc1cc(NC(=O)Cn2nc3c(N4CCCC(C)C4)nccn3c2=O)cc(OC)c1` (stereo not given), for which the Inhibition is on record as -46.51%.

Regarding `CCc1ccccc1NC(=O)Cn1nc2n(CCC(C)C)c(=O)c3sccc3n2c1=O`, the Inhibition is given as -17.68%.

Take `Cc1ccc(Oc2nccn3c(=O)n(CC(=O)Nc4ccc(Br)cc4)nc23)cc1`: the Inhibition is reported as -16.67%.

On to `O=c1n(Cc2c(F)cccc2Cl)nc2ccc(-c3ccccc3)nn12`, for which the Inhibition is recorded as -10.32%.

Take `COc1cccc(CN(c2ccc(F)cc2)S(=O)(=O)c2cccn3cnnc23)c1`: the Inhibition was -1.54%.

As for `COc1cccc(NC(=O)Cn2c(=O)c3nnc(C(C)C)n3c3ccccc32)c1`, the Inhibition is given as -13.4%.

As to `O=C(Cn1nc2c3cc(-c4ccc(Cl)cc4)nn3ccn2c1=O)NC1CCCC1`, the Inhibition is -18.35%.

For `Cc1cc(C)c(NC(=O)Cn2nc3c4cc(-c5ccc(F)cc5)nn4ccn3c2=O)c(C)c1`, the Inhibition is on record as -19.36%.

For `O=C(NCc1ccccc1)c1ccc2nn(CC(=O)N3CCN(c4ccc(F)cc4)CC3)c(=O)n2c1`, the Inhibition was -7.39%.

As to `CC(C)c1ccc(NC(=O)Cn2nc3c(N4CCCCC4)nccn3c2=O)cc1`, the Inhibition is -12.25%.

With `O=C(Cn1nc2c3cc(-c4ccc(Cl)cc4)nn3ccn2c1=O)N1CCN(c2ccccc2)CC1`, the Inhibition is -23.41%.

With `CCc1cccc(NC(=O)CSc2nnc3c(=O)n(-c4cccc(OC)c4)ccn23)c1`, the Inhibition is recorded as -2.76%.

On to `CSc1cccc(NC(=O)Cn2nc3c(Oc4cc(C)cc(C)c4)nccn3c2=O)c1`, for which the Inhibition was -9.76%.

With `O=C(Cn1nc2c(SC3CCCCC3)nccn2c1=O)Nc1cccc(Cl)c1`, the Inhibition is on record as -17.97%.

Take `O=C(Cn1nc2c(Sc3cccc(F)c3)nccn2c1=O)Nc1cccc(Br)c1`: the Inhibition is on record as -2.48%.

On to `Cc1ccc(Cn2c(=O)c3ccc(C(=O)NC4CCCC4)cc3n3c(=O)n(CC#N)nc23)cc1`, for which the Inhibition is recorded as -4.65%.

With `Cc1ccc(-c2cc3c4nn(CC(=O)Nc5ccc(C)c(Cl)c5)c(=O)n4ccn3n2)cc1C`, the Inhibition was -8.69%.

Regarding `Cc1nnc2c(S(=O)(=O)N(Cc3ccc(F)cc3)c3ccc(Cl)cc3)cccn12`, the Inhibition is on record as -7.17%.

`Cc1cccc(CN(c2cccc(Cl)c2)S(=O)(=O)c2cccn3c(C)nnc23)c1`: the Inhibition is on record as -9.64%.

For `CCc1nnc2c(S(=O)(=O)N(Cc3cccc(Cl)c3)c3ccccc3)cccn12`, the Inhibition is given as -7.64%.

With `Cc1ccc(-n2ccn3c(=O)n(Cc4ccc(Cl)cc4)nc3c2=O)cc1C`, the Inhibition is -5.42%.

The Inhibition is the change of the read-out against control, counted positive when it falls.
